# Reference: PubChem BioAssay (NCI)
# Where “and” joins values, the source holds several entries; their conditions need not be identical. Equal entries are not always repeated. Compounds without any hit were thinned out: in the full panel of roughly 79,000, 15% have a hit. A structure can be active in one record and inactive in another. Calls of active or inactive are those of the source. No stated cut-off is given here; in the data, active means growth inhibition above about 70%; inactive means the rest.
# Tests used:
# [1] = NCI Yeast Anticancer Drug Screen. Data for the rad18 strain (AID 177); settings: S. cerevisiae rad18 mutant growth inhibition, stronger effect = higher value
# How it was run: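 Test articles were incubated with altered yeast defective in DNA damage repair. Results are given as inhibition of growth versus vehicle.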
# [2] = NCI Yeast Anticancer Drug Screen. Data for the rad50 strain (AID 155);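 further: 0% = growth of vehicle-only cultures of the same strain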; settings: S. cerevisiae rad50 strain growth inhibition, stronger effect = higher value
# How it was run: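 Cells are treated with compound, grown, and their growth is then scored against vehicle-only cultures of the same repair-deficient yeast strain.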
# [3] = NCI Yeast Anticancer Drug Screen. Data for the mec2-1 strain (AID 157); settings: S. cerevisiae mec2-1 strain, stronger effect = higher value
# How it was run: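 Vehicle-treated cultures served as reference for growth inhibition of compound-exposed mec2-1 yeast.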
# [4] = NCI Yeast Anticancer Drug Screen. Data for the sgs1 mgt1 strain (AID 161);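 further: 0% = growth of cultures given vehicle only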; settings: S. cerevisiae sgs1 mgt1 strain, stronger effect = higher value
# How it was run: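 Mutant yeast exposed to compound; growth scored against vehicle-only wells.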
# [5] = NCI Yeast Anticancer Drug Screen. Data for the cln2 rad14 strain (AID 165);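 further: 0% = growth equal to vehicle treated cultures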; settings: S. cerevisiae cln2 rad14 strain, stronger effect = higher value
# How it was run: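 Each compound was tested on cln2 rad14 yeast. Inhibition of growth was calculated against vehicle-exposed controls.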
# [6] = NCI Yeast Anticancer Drug Screen. Data for the bub3 strain (AID 167); settings: S. cerevisiae bub3 mutant strain, stronger effect = higher value
# How it was run: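 Part of a panel of yeast mutants defective in DNA damage repair or cell cycle regulation. Each strain is grown with compound, and inhibition is calculated relative to solvent-treated cultures.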
# [7] = NCI Yeast Anticancer Drug Screen. Data for the mlh1 rad18 strain (AID 175); settings: S. cerevisiae mlh1 rad18 strain growth inhibition, stronger effect = higher value
# How it was run: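 Vehicle-treated cultures served as the reference for growth inhibition in a yeast strain carrying DNA damage repair alterations exposed to each compound.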
# [8] = at 5.0 µM (retest, dose inferred, filed as 0.5)
# [9] = at 50.0 µM (retest, dose inferred, filed as 5.0)
compound,measurement,setting,value
CC(O)CN1C(=O)c2cccc3cc([N+](=O)[O-])cc(c23)C1=O (stereo unspecified),growth inhibition,[1]; at 11.0 µM,9% (inactive)
same,growth inhibition,[1]; at 33.0 µM,67% (inactive)
same,growth inhibition,[1]; at 100.0 µM,88% (active)
Nc1ccccc1SSc1ccccc1N,growth inhibition,[2]; [8],27% (inactive) and 9% (inactive) and 56% (inactive)
same,growth inhibition,[2]; [9],99% (active) and -9% (inactive)
same,growth inhibition,[2]; at 50.0 µM,99.4% (active) and 99% (active) and 99.3% (active)
same,growth inhibition,[3]; [8],80% (active) and 18% (inactive) and 29% (inactive)
same,growth inhibition,[3]; [9],99% (active) and 0% (inactive)
same,growth inhibition,[3]; at 50.0 µM,99.5% (active) and 99.1% (active)
same,growth inhibition,[4]; [8],67% (inactive) and 13% (inactive) and 41% (inactive)
same,growth inhibition,[4]; [9],99% (active) and 12% (inactive)
same,growth inhibition,[4]; at 50.0 µM,99.3% (active)
same,growth inhibition,[5]; [8],17% (inactive) and 4% (inactive) and 13% (inactive)
same,growth inhibition,[5]; [9],99% (active) and 5% (inactive)
same,growth inhibition,[5]; at 50.0 µM,99.2% (active) and 98.8% (active)
same,growth inhibition,[6]; [8],87% (active) and 13% (inactive) and 89% (active)
same,growth inhibition,[6]; [9],99% (active) and 28% (inactive)
same,growth inhibition,[6]; at 50.0 µM,98.3% (active) and 99.1% (active)
same,growth inhibition,[7]; [8],80% (active) and 17% (inactive) and 46% (inactive)
same,growth inhibition,[7]; [9],99% (active) and 7% (inactive)
same,growth inhibition,[7]; at 50.0 µM,99.3% (active) and 99% (active)
